# Test results reported in the supplement of paper PMC8728848.
# About 410 targets per protein were measured; listed, in parts, are those with the strongest signals and a random draw of the rest.
# Key:
# Assay in all cases: glycan array binding signal (z-score within array); higher = stronger binding
# Settings in all cases: glycan notation: IUPAC condensed, linker removed
# [1] = molecular target: Gal(b1-4)GlcNAc(b1-3)[GlcNAc(b1-6)]Gal(b1-4)GlcNAc
# In short: (§1)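 From the Consortium for Functional Glycomics database, 3228 arrays were curated, keeping only those whose protein sequence was available. Binding is given as a within-array Z-score averaged across arrays sharing a protein sequence and across linkers. Negative Z-scores can be read as non-binding.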
# [2] = molecular target: Gal(b1-6)Gal
# In short: as §1
# [3] = molecular target: Gal3S6S(b1-4)GlcNAc
# In short: as §1
# [4] = molecular target: Gal6S(b1-4)GlcNAc
# In short: as §1
# [5] = molecular target: GalNAc(b1-4)GlcNAc(b1-3)GalNAc(b1-4)GlcNAc
# In short: as §1
# [6] = molecular target: GalNAc3S(b1-4)[Fuc(a1-3)]GlcNAc
# In short: as §1
# [7] = molecular target: GlcNAc(a1-3)Gal(b1-4)GlcNAc
# In short: as §1
# [8] = molecular target: GlcNAc(a1-4)Gal(b1-4)GlcNAc(b1-3)Gal(b1-4)GlcNAc(b1-3)Gal(b1-4)GlcNAc
# In short: as §1
# [9] = molecular target: GlcNAc(b1-2)[GlcNAc(b1-4)]Man(a1-3)[GlcNAc(b1-2)Man(a1-6)]Man(b1-4)GlcNAc(b1-4)GlcNAc
# In short: as §1
# [10] = molecular target: GlcNAc(b1-3)Gal(b1-4)GlcNAc(b1-3)Gal(b1-4)GlcNAc(b1-2)[GlcNAc(b1-3)Gal(b1-4)GlcNAc(b1-3)Gal(b1-4)GlcNAc(b1-6)]Man(a1-6)[GlcNAc(b1-3)Gal(b1-4)GlcNAc(b1-3)Gal(b1-4)GlcNAc(b1-2)Man(a1-3)]Man(b1-4)GlcNAc(b1-4)[Fuc(a1-6)]GlcNAc
# In short: as §1
# [11] = molecular target: GlcNAc(b1-3)Gal(b1-4)GlcNAc(b1-3)Gal(b1-4)GlcNAc(b1-3)Gal(b1-4)GlcNAc(b1-2)[GlcNAc(b1-3)Gal(b1-4)GlcNAc(b1-3)Gal(b1-4)GlcNAc(b1-3)Gal(b1-4)GlcNAc(b1-6)]Man(a1-6)[GlcNAc(b1-3)Gal(b1-4)GlcNAc(b1-3)Gal(b1-4)GlcNAc(b1-3)Gal(b1-4)GlcNAc(b1-2)Man(a1-3)]Man(b1-4)GlcNAc(b1-4)[Fuc(a1-6)]GlcNAc
# In short: as §1
# [12] = molecular target: GlcNAc(b1-3)Man
# In short: as §1
# [13] = molecular target: GlcNAc(b1-3)[GlcNAc(b1-4)][GlcNAc(b1-6)]GlcNAc
# In short: as §1
# [14] = molecular target: GlcNAc(b1-4)GlcNAc(b1-4)GlcNAc(b1-4)GlcNAc(b1-4)GlcNAc(b1-4)GlcNAc
# In short: as §1
# [15] = molecular target: Kdn(a2-3)Gal(b1-4)Glc
# In short: as §1
# [16] = molecular target: Kdn(a2-6)Gal(b1-4)GlcNAc
# In short: as §1
# [17] = molecular target: Man(a1-3)[Man(a1-6)]Man(a1-6)[Man(a1-2)Man(a1-3)]Man(b1-4)GlcNAc(b1-4)GlcNAc
# In short: as §1
# [18] = molecular target: Man(a1-3)[Man(a1-6)]Man(a1-6)[Man(a1-3)]Man
# In short: as §1
# [19] = molecular target: Man(a1-3)[Man(a1-6)]Man(a1-6)[Man(a1-3)]Man(b1-4)GlcNAc(b1-4)GlcNAc
# In short: as §1
# [20] = molecular target: Man(a1-3)[Man(a1-6)]Man(b1-4)GlcNAc(b1-4)[Fuc(a1-6)]GlcNAc
# In short: as §1
# [21] = molecular target: Man(a1-6)Man
# In short: as §1
# [22] = molecular target: Neu5Ac(a2-3)Gal(b1-3)GlcNAc(b1-2)Man(a1-3)[Neu5Ac(a2-3)Gal(b1-3)GlcNAc(b1-2)Man(a1-6)]Man(b1-4)GlcNAc(b1-4)GlcNAc
# In short: as §1
# [23] = molecular target: Neu5Ac(a2-3)Gal(b1-3)GlcNAc(b1-6)GalNAc
# In short: as §1
# [24] = molecular target: Neu5Ac(a2-3)[Neu5Ac(a2-6)]GalNAc
# In short: as §1
# [25] = molecular target: Neu5Ac(a2-6)Gal(b1-4)GlcNAc(b1-2)Man(a1-3)[Gal(b1-4)GlcNAc(b1-2)Man(a1-6)]Man(b1-4)GlcNAc(b1-4)GlcNAc
# In short: as §1
# [26] = molecular target: Neu5Ac(a2-6)Gal(b1-4)GlcNAc(b1-2)Man(a1-3)[Man(a1-6)]Man(b1-4)GlcNAc(b1-4)GlcNAc
# In short: as §1
# [27] = molecular target: Neu5Ac(a2-8)Neu5Ac(a2-3)Gal(b1-4)Glc
# In short: as §1
# [28] = molecular target: Neu5Ac(a2-8)Neu5Ac(a2-8)Neu5Ac(a2-3)[GalNAc(b1-4)]Gal(b1-4)Glc
# In short: as §1
# [29] = molecular target: Neu5Gc(a2-3)Gal(b1-3)GlcNAc
# In short: as §1
binder,measurement,setting,value
PfulAvr4 (Pseudocercospora fuligena) (protein) HHHHHHDYKDDDDKTYVQDKTPAFVCPAADIKTTKCLGPKDCLYPSPKTCNGYIQCSPADDSYLTGIIHEMPCPSGLLWNDNKKWCDWPENTTCGLVKSAGATEVDATKQGPTPGKYHG,glycan array binding signal (z-score),[1],1.21
same,glycan array binding signal (z-score),[2],-0.156
same,glycan array binding signal (z-score),[3],0.034
same,glycan array binding signal (z-score),[4],-0.128
same,glycan array binding signal (z-score),[5],-0.127
same,glycan array binding signal (z-score),[6],-0.134
same,glycan array binding signal (z-score),[7],-0.093
same,glycan array binding signal (z-score),[8],-0.059
same,glycan array binding signal (z-score),[9],-0.053
same,glycan array binding signal (z-score),[10],-0.049
same,glycan array binding signal (z-score),[11],-0.07
same,glycan array binding signal (z-score),[12],0.804
same,glycan array binding signal (z-score),[13],-0.124
same,glycan array binding signal (z-score),[14],23.3
same,glycan array binding signal (z-score),[15],0.189
same,glycan array binding signal (z-score),[16],0.004
same,glycan array binding signal (z-score),[17],0.011
same,glycan array binding signal (z-score),[18],-0.076
same,glycan array binding signal (z-score),[19],-0.097
same,glycan array binding signal (z-score),[20],-0.095
same,glycan array binding signal (z-score),[21],-0.118
same,glycan array binding signal (z-score),[22],1.27
same,glycan array binding signal (z-score),[23],-0.082
same,glycan array binding signal (z-score),[24],-0.131
same,glycan array binding signal (z-score),[25],3.32
same,glycan array binding signal (z-score),[26],-0.088
same,glycan array binding signal (z-score),[27],-0.074
same,glycan array binding signal (z-score),[28],-0.132
same,glycan array binding signal (z-score),[29],-0.161
